# The entries come from a sample that favours the strongest signals as a whole.
# B1: PX14343E-bfa-545-24-545 (Bacteroides fragilis) (protein)
# chain: LDRYPQEELSDGSFWKTPDDANKVVSDLYGYLSTWDQDNDINSDNATMGIKWAAGNVSKGIYDPADQGWSGDYANVRQCNLILSKIDEIPDYPEADKTKALGQVYFFRAYIYFNLIRSFGDVPYIDKPLDLKDMEGITRMPRAEVYEKIMADFDKAIAALPTEWGASDYGRVTKGAAMAMKARAALYYGNWDTAATEAKNVMDLGLYELYDKDNTGKYAELFWEKADGCDEFILVTQFNYPDKTHYLMGWECFPTKGWGGMNPTQSLVDAFEDSEGAPISKSKIYDPTDPFKNRDPRLEVDILHDGEEMYGVTIKVAPLASSGSTGINQHNDATETGYYGQKWLDPSLDPLSDGWNMGKDWVHIRYAEVLLTYAEAKNELQGLDPEAFDAVNQVRRRVGMPELQNTDPSKPTYCATQDDLRQRIRNEWRVEFCLEGGKRMWDIRRWGIAKDVLNAPFEGLKYKIVDNPNDPDKKVDGGKMCILYQGDPIILSGSRYSDNNYLFPVPQSEIDLNPALTQNPGY
# Legend:
# Test in all cases: glycan array binding signal (z-score within array); higher = stronger binding
# Settings in all cases: glycan notation: IUPAC condensed, linker removed
# [1] = target: Fuc(a1-2)Gal(b1-3)GalNAc(b1-3)Gal(a1-4)Gal(b1-4)Glc
# How it was run: (§1)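 Glycan array binding is given as a within-array Z-score, which can be read as non-binding when negative. The arrays, 3228 of them, came from the Consortium for Functional Glycomics database and were retained only where the protein sequence was available. Z-scores were averaged across arrays of the same protein sequence at different concentrations or buffers and across linkers.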
# [2] = target: Fuc(a1-2)Gal(b1-4)GlcNAc(b1-2)[Fuc(a1-2)Gal(b1-4)GlcNAc(b1-4)]Man(a1-3)[Fuc(a1-2)Gal(b1-4)GlcNAc(b1-2)Man(a1-6)]Man(b1-4)GlcNAc(b1-4)GlcNAc
# How it was run: as §1
# [3] = target: Fuc(a1-2)Gal(b1-4)[Fuc(a1-3)]GlcNAc
# How it was run: as §1
# [4] = target: Fuc(a1-2)Gal(b1-4)[Fuc(a1-3)]GlcNAc(b1-2)Man(a1-3)[Fuc(a1-2)Gal(b1-4)[Fuc(a1-3)]GlcNAc(b1-2)Man(a1-6)]Man(b1-4)GlcNAc(b1-4)[Fuc(a1-6)]GlcNAc
# How it was run: as §1
# [5] = target: Fuc(a1-2)[Gal(a1-3)]Gal(b1-3)GalNAc(b1-3)Gal(a1-4)Gal(b1-4)Glc
# How it was run: as §1
# [6] = target: Fuc(a1-2)[Gal(a1-3)]Gal(b1-4)GlcNAc
# How it was run: as §1
# [7] = target: Fuc(a1-2)[GalNAc(a1-3)]Gal(b1-4)GlcNAc(b1-3)GalNAc
# How it was run: as §1
# [8] = target: Fuc(a1-2)[GalNAc(a1-3)]Gal(b1-4)GlcNAc(b1-6)GalNAc
# How it was run: as §1
# [9] = target: Fuc(a1-3)[Gal(b1-4)]GlcNAc(b1-2)Man(a1-3)[Fuc(a1-3)[Gal(b1-4)]GlcNAc(b1-2)Man(a1-6)]Man(b1-4)GlcNAc(b1-4)GlcNAc
# How it was run: as §1
# [10] = target: Fuc(a1-3)[Gal(b1-4)]GlcNAc(b1-3)GalNAc
# How it was run: as §1
# [11] = target: Gal(a1-3)Gal(b1-3)[Fuc(a1-4)]GlcNAc(b1-2)Man(a1-3)[Gal(a1-3)Gal(b1-3)[Fuc(a1-4)]GlcNAc(b1-2)Man(a1-6)]Man(b1-4)GlcNAc(b1-4)GlcNAc
# How it was run: as §1
# [12] = target: Gal(a1-3)Gal(b1-4)GlcNAc(b1-2)Man(a1-3)[Gal(a1-3)Gal(b1-4)GlcNAc(b1-2)Man(a1-6)]Man(b1-4)GlcNAc(b1-4)GlcNAc
# How it was run: as §1
# [13] = target: Gal(a1-3)Gal(b1-4)[Fuc(a1-3)]GlcNAc(b1-2)Man(a1-3)[Gal(a1-3)Gal(b1-4)[Fuc(a1-3)]GlcNAc(b1-2)Man(a1-6)]Man(b1-4)GlcNAc(b1-4)GlcNAc
# How it was run: as §1
# [14] = target: Gal(a1-4)Gal(b1-3)GlcNAc(b1-2)Man(a1-3)[Gal(a1-4)Gal(b1-3)GlcNAc(b1-2)Man(a1-6)]Man(b1-4)GlcNAc(b1-4)GlcNAc
# How it was run: as §1
# [15] = target: Gal(b1-3)GlcNAc(b1-2)Man(a1-3)[Gal(b1-3)GlcNAc(b1-2)Man(a1-6)]Man(b1-4)GlcNAc(b1-4)GlcNAc
# How it was run: as §1
# [16] = target: Gal(b1-3)GlcNAc(b1-3)Gal(b1-4)GlcNAc
# How it was run: as §1
# [17] = target: Gal(b1-3)[Neu5Ac(a2-6)]GlcNAc(b1-4)Gal(b1-4)Glc
# How it was run: as §1
# [18] = target: Gal(b1-4)GlcNAc(b1-3)Gal(b1-4)GlcNAc(b1-2)[Gal(b1-4)GlcNAc(b1-3)Gal(b1-4)GlcNAc(b1-6)]Man(a1-6)[Gal(b1-4)GlcNAc(b1-3)Gal(b1-4)GlcNAc(b1-2)Man(a1-3)]Man(b1-4)GlcNAc(b1-4)[Fuc(a1-6)]GlcNAc
# How it was run: as §1
# [19] = target: Gal(b1-4)GlcNAc(b1-3)Gal(b1-4)GlcNAc(b1-3)Gal(b1-4)GlcNAc(b1-2)Man(a1-3)[Gal(b1-4)GlcNAc(b1-3)Gal(b1-4)GlcNAc(b1-3)Gal(b1-4)GlcNAc(b1-2)Man(a1-6)]Man(b1-4)GlcNAc(b1-4)GlcNAc
# How it was run: as §1
# [20] = target: Gal(b1-4)GlcNAc(b1-3)Gal(b1-4)GlcNAc(b1-3)Gal(b1-4)GlcNAc(b1-2)[Gal(b1-4)GlcNAc(b1-3)Gal(b1-4)GlcNAc(b1-3)Gal(b1-4)GlcNAc(b1-6)]Man(a1-6)[Gal(b1-4)GlcNAc(b1-3)Gal(b1-4)GlcNAc(b1-3)Gal(b1-4)GlcNAc(b1-2)Man(a1-3)]Man(b1-4)GlcNAc(b1-4)[Fuc(a1-6)]GlcNAc
# How it was run: as §1
# [21] = target: Gal(b1-4)GlcNAc(b1-3)Gal(b1-4)GlcNAc(b1-3)Gal(b1-4)GlcNAc(b1-3)Gal(b1-4)GlcNAc(b1-2)Man(a1-3)[Gal(b1-4)GlcNAc(b1-3)Gal(b1-4)GlcNAc(b1-3)Gal(b1-4)GlcNAc(b1-3)Gal(b1-4)GlcNAc(b1-2)Man(a1-6)]Man(b1-4)GlcNAc(b1-4)[Fuc(a1-6)]GlcNAc
# How it was run: as §1
# [22] = target: Gal(b1-4)GlcNAc(b1-3)Gal(b1-4)GlcNAc(b1-3)[Gal(b1-4)GlcNAc(b1-3)Gal(b1-4)GlcNAc(b1-6)]GalNAc
# How it was run: as §1
# [23] = target: Gal(b1-4)GlcNAc(b1-6)[Gal(b1-4)GlcNAc(b1-3)]GalNAc
# How it was run: as §1
# [24] = target: Gal6S(b1-4)GlcNAc6S
# How it was run: as §1
# [25] = target: GalNAc(b1-3)GlcNAc
# How it was run: as §1
# [26] = target: GalNAc(b1-4)GlcNAc(b1-2)Man(a1-3)[GalNAc(b1-4)GlcNAc(b1-2)Man(a1-6)]Man(b1-4)GlcNAc(b1-4)GlcNAc
# How it was run: as §1
# [27] = target: Glc(b1-4)Glc
# How it was run: as §1
binder,measurement,setting,value
B1,glycan array binding signal (z-score),[1],-0.281
same,glycan array binding signal (z-score),[2],-0.211
same,glycan array binding signal (z-score),[3],-0.665
same,glycan array binding signal (z-score),[4],0.859
same,glycan array binding signal (z-score),[5],-0.61
same,glycan array binding signal (z-score),[6],-0.855
same,glycan array binding signal (z-score),[7],-0.508
same,glycan array binding signal (z-score),[8],0.103
same,glycan array binding signal (z-score),[9],4.63
same,glycan array binding signal (z-score),[10],1.3
same,glycan array binding signal (z-score),[11],2.95
same,glycan array binding signal (z-score),[12],4.55
same,glycan array binding signal (z-score),[13],3.48
same,glycan array binding signal (z-score),[14],2.18
same,glycan array binding signal (z-score),[15],0.652
same,glycan array binding signal (z-score),[16],-0.675
same,glycan array binding signal (z-score),[17],-0.838
same,glycan array binding signal (z-score),[18],1.62
same,glycan array binding signal (z-score),[19],3.79
same,glycan array binding signal (z-score),[20],4.56
same,glycan array binding signal (z-score),[21],2.87
same,glycan array binding signal (z-score),[22],2.88
same,glycan array binding signal (z-score),[23],-0.034
same,glycan array binding signal (z-score),[24],-0.429
same,glycan array binding signal (z-score),[25],0.169
same,glycan array binding signal (z-score),[26],1.25
same,glycan array binding signal (z-score),[27],0.195

# From the supplement of paper PMC8728848
